HT1080-NT tox = kills 2HG-producing HT-1080-NT fibrosarcoma cells; HT-1080-NT fibrosarcoma viability, CellTiter-Glo ATP luminescence, 48 h; Potency, µM (series often up to 46.1 µM), for the others: at the top dose activity, negative = less viability, most hits filed as cytotoxic; hit rate 1.6% among 360,000;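 note: NT is the 2HG producing partner of a matched IDH1 knockdown line; 0% = DMSO-treated cells and -100% = media-only wells without cells; nearly all actives have a fitted effect of over 55% in size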
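Compounds were tested in concentration-response format on HT-1080-NT cells for 48 hours at 37 degrees C. Cell viability came from CellTiter-Glo luminescence; curves were classified by r2, response magnitude and activity.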
HT1080 IDH1KD tx = toxicity to HT-1080 IDH1 knockdown cells (counter line) | hit rate 2% among 360,000 | HT-1080 IDH1 knockdown viability, ATP luminescence, 48 h | Potency, µM (titrated, usually from 46.1 µM), for the others: top-dose activity, negative = toxicity, usual class: cytotoxic;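 note: 0% = DMSO wells and -100% = cell-free medium wells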
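HT-1080-IDH1KD cells (IDH1 knocked down), 750/well in RPMI with 5% FBS, treated with compound 48 h at 37 degrees C. Viability by CellTiter-Glo luminescence, normalised to DMSO and no-cell wells; concentration-response curves classed.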
KB-3-1 tox = KB-3-1 parental cell cytotoxicity. hit rate 1.4% among 400,000. KB-3-1 viability, CellTiter-Glo ATP luminescence, 72 h. Potency, µM (highest dose often 46.1 µM), actives largely listed as cytotoxic; note: nearly all actives have a fitted effect of over 60% in size
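Luminescent ATP read-out (CellTiter-Glo) measures survival of drug-naive KB-3-1 cells after 72 h compound exposure at 37 °C. Titration series was screened from lowest to highest concentration, with DMSO vehicle plates as background controls.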
DT40 TDP1 CPT = growth inhibition of DT40 Tdp1-/-;hTDP1 cells with camptothecin (screen for TDP1 inhibitors); chicken DT40 Tdp1-/-;hTDP1 cells + 20 nM CPT, ATP luminescence, 48 h; Potency, µM (highest dose often 46.2 µM), without a hit: at the highest dose activity change, negative = growth inhibition, most hits filed as inhibitors; hit rate 12% among 420,000; AID 686979; note: nearly all actives have a fitted effect of over 55% in size
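Chicken DT40 Tdp1-/- cells stably complemented with human TDP1 were seeded at 400 cells/well in medium containing 20 nM camptothecin, exposed to pin-transferred compounds, and grown at 37 °C for at least 48 hr. Viability was read as ATP luminescence.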
KB-V1 MDR tox = kills drug-selected multidrug resistant KB-V1 cells; KB-V1 MDR cells viability, CellTiter-Glo, 72 h; Potency, µM (series often up to 46.1 µM), hits mostly cytotoxic; hit rate 3.4% among 400,000; AID 1347076; note: nearly all actives have a fitted effect of over 60% in size
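In this primary screen, KB-V1 cells overexpressing P-gp are incubated with library compounds (lowest to highest concentration) for 72 h at 37 degrees C before a luminescent ATP viability read.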
DT40 TDP1 no CPT = qHTS for Inhibitors of human tyrosyl-DNA phosphodiesterase 1 (TDP1): qHTS in cells in absence of CPT; DT40 Tdp1-/- hTDP1 cells, no CPT, ATP luminescence, 48 h; Potency, µM (titrated, usually from 46.2 µM), for inactives: at the highest dose activity change, negative = growth inhibition, most hits filed as inhibitors; hit rate 15% among 420,000; AID 686978, 2013; note: nearly all actives have a fitted effect of over 55% in size
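Seeded 400 DT40-hTDP1 cells/well (vehicle DMSO, no 20 nM CPT); pinned compounds; ≥48 hr at 37 °C; CellTiter-Glo luminescence as viability measure.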
* marks the source's active call; other numbers are inactive results; i = inactive; ? = inconclusive; . = no result given; ! = not active in a repeat. Hits are enriched below; roughly 19% of the tested compounds scored in any of these assays. Calls come from the whole dose curve; as a rule, active = well fitted curve in the direction sought with a large enough effect; inconclusive = small, poorly fitted or top-dose-only effect, or another doubt; inactive = no such curve, though single readings can be large; an effect the other way counts as inactive or inconclusive. Unless noted, % is set by controls: 0 for no effect and ±100 for the full control effect; potency is the fitted concentration of half-maximal effect.

SMILES	HT1080-NT tox	HT1080 IDH1KD tx	KB-3-1 tox	DT40 TDP1 CPT	KB-V1 MDR tox	DT40 TDP1 no CPT
COc1ccc(CN2CCOc3c(cc(-c4cccc(OC)n4)cc3OC)C2)c(O)c1	.	.	.	-4%	.	-1%
COc1ccccc1Nc1nc(C)c(C(=O)Nc2ccccc2)s1	-21%	-19%	i	15µM*	i	?
CCc1ccc(-c2cc(C(F)(F)F)n3nc(C(=O)Nc4c(C)nn(Cc5ccccc5C)c4C)cc3n2)s1	1%	-1%	i	18µM*	i	16µM*
Cc1cc(C(=O)Nc2ccccc2)oc(=O)c1	5%	2%	i	?	i	?
CCOC(=O)C1CCN(Cc2nc3ccc(Cl)cc3n2CCO)CC1	9%	4%	i	21µM*	i	?
Cc1ccccc1-n1c(SCc2ccc(Cl)cc2)nc2[nH]ncc2c1=O	.	.	i	16µM*	i	18µM*
Cc1cc(C(=O)COC(=O)C2=NNC(=O)CC2)c(C)n1-c1ccc(OC(F)F)cc1	-2%	-3%	i	?	i	?
O=[N+]([O-])c1ccc2c(c1N1CCCCC1)=NC1(CCCCC1)[N+]=2[O-]	-9%	-5%	i	21µM*	i	21µM*
Cc1ccc2nc(-c3c[nH]c4ccccc34)c(Nc3ccccc3)n2c1	.	.	i	16µM*	i	?
CCOC(=O)C1Nc2c(cc(C(F)(F)F)cc2[N+](=O)[O-])C2c3ccccc3CC12 (stereo not given)	15%	-6%	i	18µM*	i	?
COc1ccc(N(CC(=O)NCCc2ccc(C)cc2)S(=O)(=O)c2c(C)noc2C)cc1	-2%	0%	i	21µM*	i	?
CCOC(=O)[C@]12CCC=C1N(Cc1ccc3c(c1)OCO3)C(=O)[C@H](CC(=O)NCCc1ccccc1OC)C2	-23%	-16%	i	?	i	?
Cc1ccc(NC(=O)c2nc(-c3ccncc3)no2)c(Cl)c1	.	.	i	-11%	i	-1%
CCOc1ccc2c(c1)[N+](C)(C)C(C)(C)C=C2C	-14%	-6%	8.2µM*	5.8µM*	i	15µM*
C[C@]12CCC(=O)C=C1CC[C@H]1[C@@H]3CC[C@](O)(C(=O)CO)[C@@]3(C)C[C@H](O)[C@@]12F	.	.	.	?	.	27µM*!
COc1ccccc1COC(=O)C(NC(=O)c1ccc(C)cc1)C(C)C (stereo not given)	4%	4%	i	-17%	i	?
CCc1nc(C)c(C(=O)N2CCCC(C(=O)Nc3cccc(-c4cccc(C)c4)c3)C2)o1 (stereo not given)	2%	-21%	i	13µM*	?	10µM*
Cc1ccc(CN(c2ccc(C(=O)Nc3ccc4c(c3)OCO4)cc2)S(C)(=O)=O)cc1	0%	-6%	i	1%	6.5µM*	9%
COc1ccc(S(=O)(=O)N(CC(C)C)C2CCS(=O)(=O)C2)cc1OC (stereo not given)	-4%	15%	i	-4%	i	-6%
CN(C)c1ccc(-c2ccnc3c2CC(C)(C(=O)NCC2CC2)O3)cc1 (stereo not given)	10%	1%	i	5.2µM*	i	5.2µM*
Cc1cccc(/C=N/NC(=O)c2cc3c(s2)-c2ccccc2CC3)c1	?	?	?	16µM*	?	15µM*
CCOC(=O)c1c(NS(=O)(=O)c2ccc(Br)cc2)sc2c1CCC2	-1%	3%	i	?	i	?
COc1ccc(F)cc1-c1cc(C(=O)NCc2cc(C(F)(F)F)cc(C(F)(F)F)c2)[nH]n1	-14%	?	i	18µM*	i	?
COCC1=C(C(=O)OC)C(c2ccco2)n2ncnc2N1 (stereo not given)	6%	5%	i	-7%	i	3%
CCCCCNC(=O)C(c1ccccc1F)n1c(=O)c(-c2ccco2)nc2ccccc21 (stereo not given)	-1%	5%	i	?	i	?
SMILES	HT1080-NT tox	HT1080 IDH1KD tx	KB-3-1 tox	DT40 TDP1 CPT	KB-V1 MDR tox	DT40 TDP1 no CPT
CCOC(=O)C1CCCN(C(=O)C2CCN(Cc3nc(-c4ccc(Cl)cc4)oc3C)CC2)C1 (stereo not given)	-2%	-10%	i	?	i	21µM*
CCCCN1CCCc2cc(CN(CCCN3CCOCC3)C(=O)Nc3ccc(CC)cc3)ccc21	.	.	i	?	i	21µM*
C[C@H](NC(=O)c1[nH]cnc1C(=O)N[C@@H](C)CO)c1ccccc1	9%	4%	i	6%	i	4%
N#Cc1nc(Nc2cc(F)cc(F)c2)c2ncn(CCCN3CCCC3)c2n1	.	.	i	.	i	.
COc1cc(OC)cc(-c2c(-c3ccc(F)cc3)c3cc(-c4ccc(OC)nc4)ccc3n2C)c1	8%	5%	i	?	i	23µM*
C1CCC(C(CC2CCCCN2)C2CCCCC2)CC1 (stereo not given)	12µM*	16µM*	?	10µM*	18µM*!	12µM*
CCOc1cc(NS(C)(=O)=O)c(OCC)cc1NC(=O)c1cccs1	4%	6%	?	-26%	9.2µM*	?
COc1ccc(C(=O)/C=C/Nc2ccc([N+](=O)[O-])cc2)cc1	9%	5%	i	-7%	i	-2%
CCCCNS(=O)(=O)c1ccc2nc(-c3cccnc3)cc(C(=O)NCCC)c2c1	.	.	i	?	i	-21%
C=CCn1c(SCC(=O)Nc2ccc3c(c2)OCCO3)nnc1-c1ccco1	3%	0%	i	-21%	9.2µM*	?
O=C(c1ccco1)c1cn(CCOc2ccc(F)cc2)c2ccccc12	.	.	i	?	i	?
O=C(NCCCN1CCN(c2cccc(Cl)c2)CC1)C1(S(=O)(=O)c2ccc(Cl)cc2)CC1	-9%	-17%	?	?	i	?
Cc1ccc(NC(=O)CSc2ncnc3ccccc23)cc1S(=O)(=O)N1CCCCC1	-29%	?	i	26µM*	i	?
Cc1cc(C(=O)N2CCN(c3ccc(C(F)(F)F)cn3)CC2)c(C)o1	?	-5%	i	?	?	10µM*
O=C(c1ccoc1)N1CCN(c2cc(-c3cccc(F)c3)nc3cc(-c4cccc(Cl)c4)nn23)CC1	-5%	-2%	i	7.3µM*	i	4.6µM*
S=C(NCCN(C1CCCCC1)C1CCCC1)Nc1cccc(Cl)c1	16µM*	16µM*	?	?	?	16µM*

High-throughput results from PubChem.
